In all, about 5,600 compounds went through this assay and about 780 (14%) were called active. Inconclusive results (about 3%) are left out. Only a sample is shown. Values without a mark were called inactive.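 How the source made its calls: active means mean signal decrease across replicates above about 35% based on untreated-well scatter, with enough replicates individually passing (limit read from the data); inconclusive means no rule stated though some were filed; inactive means the rest.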

The nature of the assay: cytotoxicity in mouse NIH/3T3 fibroblasts, confirmation, cytotoxicity control for T. cruzi proliferation inhibitor project, cell-based, cherry-pick, single point (AID 651742).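 Further: 0% = median of neutral control wells and 100% = median of positive control wells.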 The note with it: NIH/3T3 viability, CellTiter-Glo ATP luminescence, 90 h; at 8.35 µM; hits give high values. For orientation: In ATP-based viability assays light output follows the ATP content of the culture.
As for `CC(C)NC(=O)N1[C@H](C#N)[C@H](c2ccc(C#CC3CCCCC3)cc2)[C@H]1CO`, the cytotoxicity (signal decrease) is -28%.

With `C[C@@H]1CN([C@@H](C)CO)C(=O)c2cc(NC(=O)Nc3cccc4ccccc34)ccc2O[C@@H](C)CCCCO[C@H]1CN(C)Cc1ccccc1`, the cytotoxicity (signal decrease) is 22.3%. For the compound `CC(C)NC(=O)Nc1ccc2c(c1)C(=O)N([C@@H](C)CO)C[C@H](C)[C@H](CN(C)S(=O)(=O)c1ccc(Cl)cc1)OCCCC[C@H](C)O2`, the cytotoxicity (signal decrease) is -22.1%.

`CC(C)(O)C#Cc1ccc([C@@H]2[C@H](CO)N3CCCCN(C(=O)c4cccc(F)c4)C[C@@H]23)cc1`: the cytotoxicity (signal decrease) was -14.5%.

Consider `C/C=C/c1ccc([C@H]2[C@@H](CNC(C)C)N(c3nc(CC)cs3)[C@H]2CO)cc1`, for which the cytotoxicity (signal decrease) is 7.64%. To `C[C@@H]1CN([C@H](C)CO)C(=O)c2cccc(NC(=O)NC3CCCCC3)c2O[C@H]1CN(C)Cc1ccc(C(F)(F)F)cc1` belongs -8.62%; to `O=S(=O)(c1ccccc1)N1CC[C@@H]2[C@@H](CO)Nc3ccc(C#Cc4cccc(F)c4)cc3[C@@H]21`, 33%. Take `C[C@H]1CN([C@@H](C)CO)C(=O)c2cccc(NS(=O)(=O)c3cn(C)cn3)c2O[C@@H]1CN(C)CC1CCCCC1`: the cytotoxicity (signal decrease) was -8.55%. Under `N#C[C@H]1[C@@H](c2ccc(C3=CCCCC3)cc2)[C@@H](CO)N1C(=O)NC1CCCCC1` stands 42.8% (active). On to `CCC(=O)N(C)C[C@@H]1Oc2cc(C#CCN(C)C)ccc2S(=O)(=O)N([C@H](C)CO)C[C@H]1C`, for which the cytotoxicity (signal decrease) is -1.94%. With `C[C@@H]1CCCCO[C@H](CN(C)C(=O)CCC(F)(F)F)[C@H](C)CN([C@H](C)CO)C(=O)c2cc(NS(C)(=O)=O)ccc2O1`, the cytotoxicity (signal decrease) is 5.17%. In the case of `O=C(c1ccc(F)cc1)N1CCCCN2[C@H](C1)[C@@H](c1ccc(C#CC3(O)CCCC3)cc1)[C@@H]2CO`, the cytotoxicity (signal decrease) is 2.43%. To `CN(C)CC#Cc1ccc([C@H]2[C@H]3CN(S(=O)(=O)c4ccccc4F)CCCCN3[C@H]2CO)cc1` belongs 20.2%. For the compound `C[C@@H]1CN([C@@H](C)CO)S(=O)(=O)c2ccc(/C=C/c3ccccc3)cc2O[C@H]1CN(C)Cc1ccccc1`, the cytotoxicity (signal decrease) was 21.8%. To `C[C@@H]1CCCCO[C@H](CN(C)S(=O)(=O)c2ccc(Cl)cc2)[C@H](C)CN([C@@H](C)CO)C(=O)c2cc(NS(=O)(=O)c3cccs3)ccc2O1` belongs -18.8%. In the case of `C[C@@H]1CCCCO[C@H](CN(C)C(=O)NC2CCCCC2)[C@H](C)CN([C@H](C)CO)C(=O)c2cc(NC(=O)Nc3ccc(F)cc3)ccc2O1`, the cytotoxicity (signal decrease) is -12.7%. As to `C[C@H](CO)N1C[C@H](C)[C@H](CN(C)Cc2ccc(C(F)(F)F)cc2)Oc2ccc(NS(=O)(=O)c3ccc(Cl)cc3)cc2C1=O`, the cytotoxicity (signal decrease) was 8.98%. To `COc1cccc(C#Cc2ccc([C@@H]3[C@H](C#N)N[C@H]3CO)cc2)c1` belongs -25.2%. As for `O=C(c1cccc(F)c1)N1CC[C@@H]2[C@@H](CO)Nc3ccc(C#Cc4cccc(F)c4)cc3[C@@H]21`, the cytotoxicity (signal decrease) is 27.7%. Regarding `COc1ccc(NC(=O)Nc2ccc3c(c2)C(=O)N([C@H](C)CO)C[C@@H](C)[C@H](CN(C)Cc2ccc(Cl)c(Cl)c2)OCCCC[C@@H](C)O3)cc1`, the cytotoxicity (signal decrease) is -14.8%.

The values above are taken from PubChem BioAssay AID651742 (Broad Institute, 2012).
